The campaign covered roughly 340,000 compounds. About 1,800 (0.53%) were called active.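 How the source made its calls: active means activation over 3 SD above normal in the single-dose calcium agonist read (cut at about 30% in these data); inactive means the rest.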 What follows is part of a selection rich in actives, with near analogues and random picks from the rest.

Chain of D(2) dopamine receptor (Homo sapiens) (P14416 whole entry, looked up): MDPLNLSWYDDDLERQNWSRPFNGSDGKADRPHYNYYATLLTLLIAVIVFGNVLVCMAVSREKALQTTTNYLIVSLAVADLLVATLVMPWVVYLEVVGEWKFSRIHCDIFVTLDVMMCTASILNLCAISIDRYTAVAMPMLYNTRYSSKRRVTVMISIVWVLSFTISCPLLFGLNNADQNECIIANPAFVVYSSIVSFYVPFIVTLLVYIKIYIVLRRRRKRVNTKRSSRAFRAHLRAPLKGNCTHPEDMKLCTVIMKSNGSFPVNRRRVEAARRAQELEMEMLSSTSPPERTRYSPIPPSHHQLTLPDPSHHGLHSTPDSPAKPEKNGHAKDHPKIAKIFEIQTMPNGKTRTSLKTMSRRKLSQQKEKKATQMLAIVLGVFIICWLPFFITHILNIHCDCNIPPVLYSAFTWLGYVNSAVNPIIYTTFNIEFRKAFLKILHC

The target in this assay is D(2) dopamine receptor (Homo sapiens) (UniProt P14416). Put plainly: HTS Assay for Allosteric Agonists of the Human D2 Dopamine Receptor: Primary Screen for Agonists. Further: 0% is about no effect. The settings on record: HEK293 T-REx D2 cells, calcium flux agonist mode; at 2 µM; hits give high values. The text has this:
NIH Chemical Genomics Center [NCGC] NIH Molecular Libraries Probe Centers Network [MLPCN] MLPCN Grant: NS064831-01 Assay Submitter (PI): David Sibley Dopamine receptors (DARs) are involved in the etiology and/or therapy of a number of neuropsychiatric and endocrine disorders. For instance, all receptor-based antiparkinsonian drugs work via stimulating the D2 DAR subtype whereas all FDA-approved antipsychotic agents are antagonists of this receptor. […] There are three different types of allosteric modulators that we are seeking, two of which will stimulate or augment receptor signaling, allosteric agonists and potentiators, while the third, allosteric antagonists, will attenuate receptor signaling. The present primary screening assay measures compound agonism by tracking calcium flux in a […], inducible Hek293 Trex D2 cell line.
Freshly passaged cells are plated in 1536 well black, clear bottom plates at a density of 4000 cells/well in 3 ul of complete media containing 1x tetracycline inducer. After an overnight incubation at […] in 5% CO2, cells are loaded with 2 ul of the no wash Calcium Assay Kit (ABD Bioquest) and incubated at room temperature for 30 to 90 minutes. Agonist read: A 10 cycle (1 second/cycle) baseline measurement is taken and then the FDSS online 1536 pintool delivers 23 nl of compound library (as well as dopamine controls) to the plate. The plate is measured for kinetically at 1 cycle/sec for 180 seconds and is considered to be the agonist portion of the assay (eg, compounds which activate a positive calcium response during this portion are flagged as potential agonists). Following the 180 second read, 1 ul of either an EC20 (positive modulation assay) or EC80 (negative modulation assay) is delivered by an onboard pipette head. Measurements are taken kinetically for an additional 180 seconds.
A general note: A change in cytosolic calcium serves as a functional read-out for many receptors and channels.
Turning to `COc1ccc(CN2CCN(c3ccccc3F)CC2)c(OC)c1`, the activation is 71.7% (active).
With `Fc1cccc(F)c1CN1CCN(Cc2c(F)cccc2F)CC1` the figure was 1.26% (inactive); with `CCOC(=O)C1(CCc2ccccc2)CCN(Cc2ccco2)CC1`, 0.433% (inactive); with `CC(C)c1ccc(O)c(CN2CCN(c3ccccc3)CC2)c1`, -1.71% (inactive).
Under `O=C(CCC(=O)N1C[C@H]2C[C@@H](C1)c1cccc(=O)n1C2)NCc1ccccc1C(F)(F)F` stands 0.976% (inactive); under `CCOC(=O)C1(Cc2ccc(Cl)cc2)CCN(C(C)CCn2cccn2)CC1` (stereo not given), 72.7% (active).
Under `COC(=O)C1=C(c2ccc(F)cc2OCc2ccccc2)C[C@@H]2CC[C@H]1N2C(=O)NCc1ccc(OC)c(OC)c1` stands -0.652% (inactive); under `CCc1ccc(OCC(=O)N2CCN(CC(=O)Nc3ccccc3Cl)CC2)cc1`, 1.2% (inactive).
Consider `Fc1ccc(N2CCN(Cc3ccc4c(c3)OCO4)CC2)cc1`, for which the activation was 6.76% (inactive).
In the case of `Cc1nnc(NC(=O)c2cccn(Cc3cccc(F)c3)c2=O)s1`, the activation was 0.455% (inactive).
With `Oc1cc2c(cc1CN1CCN(c3ccccc3)CC1)OCO2` the figure was 83.3% (active); with `Cc1cccc(Cn2cccc(C(=O)Nc3ccc4c(c3)OCCO4)c2=O)c1`, 0.0946% (inactive); with `COc1ccccc1CN1CCN(C(=O)Cc2ccccc2)CC1`, 0.485% (inactive).
With `COC(=O)C1=C(c2ccc3ccccc3c2)C[C@@H]2CC[C@H]1N2C(=O)NCCO` the figure was -0.422% (inactive).
Under `COC(=O)C1=C(c2cccc(OCc3ccccc3)c2)C[C@@H]2CC[C@H]1N2C(=O)NNCc1ccccc1` stands -0.13% (inactive).
